Molecules are shown by their SMILES. Several values for one entry are separate records, joined by “and”; a condition that tells them apart may be missing. Identical values can stand only once. Values without a mark were called inactive. Inconclusive results are not listed. Activity calls are given as the source filed them. Unless noted, calls come from the whole dose curve; as a rule, active = well fitted curve in the direction sought with a large enough effect; inconclusive = small, poorly fitted or top-dose-only effect, or another doubt; inactive = no such curve, though single readings can be large; an effect the other way counts as inactive or inconclusive. Bounds are passed on as bounds.

The results in this text go back to PubChem BioAssay (NCATS).

Assay [1] in a line: Cell Viability - Jurkat (AID 426;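 active = dose-dependent loss of cell ATP signal giving a full or clear fitted curve, ranked by lower potency value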; note: potency is the fitted concentration of half-maximal effect). The conditions noted are these: qHTS. The procedure, abridged:
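Cytotoxicity was scored as loss of cellular ATP, measured by luciferase-based luminescence, in Jurkat clone E6-1 cells after 40 h compound treatment; tamoxifen and doxorubicin served as positive controls.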
In general terms: qHTS replaces the single test concentration by a dilution series.

Assay [2] is described as follows: Cell Viability - Hek293 (AID 427;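 active = compounds whose dose-response curve shows a full or clear partial loss of cell viability, called from curve shape rather than a numeric limit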;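 note: potency is the fitted concentration of half-maximal effect; cells exposed to compound for 40 hours at 37 °C before reading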). Conditions: qHTS. The gist of the method: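 HEK293 cells in complete medium were exposed to compound for 40 hr at 37 °C, then cellular ATP was read by CellTiter-Glo luminescence. Data were normalized to DMSO (basal) and 100 uM tamoxifen (100% inhibition), and AC50 came from Hill fits.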
Assay [3] can be described thus: Cell Viability - HepG2 (AID 433; calls by dose curve;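 note: potency is the fitted concentration of half-maximal effect; potency for ATP loss meaning cytotoxicity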). The conditions noted are these: qHTS. The gist of the method: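 HepG2 hepatocellular carcinoma cells (1500/well) were treated with compounds for 40 h at 37 °C in complete medium; intracellular ATP was read by CellTiter-Glo luminescence. Data were normalized to DMSO and 100 uM tamoxifen, and AC50 came from Hill fits.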
The nature of assay [4]: Cell Viability - SK-N-SH (AID 435; calls by dose curve;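 note: potency is the fitted concentration of half-maximal effect; compound exposure lasted 40 h at 37 °C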). The conditions noted are these: SK-N-SH neuroblastoma cell viability qHTS. The gist of the method: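 SK-N-SH human neuroblastoma cells (1500/well) were exposed to compounds in complete medium for 40 h at 37 °C, and intracellular ATP was then measured by CellTiter-Glo luminescence. AC50 was taken from Hill fits, normalized to DMSO and 100 uM tamoxifen.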

Assay [5] is described as follows: Cell Viability - NIH 3T3 (AID 541).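 For activity change, negative = cytotoxicity: plate controls were DMSO alone for no effect and tamoxifen positive control for full effect.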 Note: nearly all actives have a fitted effect of over 25% in size. Note: potency is the fitted concentration of half-maximal effect. Conditions: NIH 3T3 cell viability, qHTS; activity change, negative = cytotoxicity: at 92.2 µM (top of the series). The gist of the method:
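In this cytotoxicity screen, acute toxicity is scored as an ATP drop measured by CellTiter-Glo in NIH 3T3 fibroblasts following a 40 hr, 37 °C incubation with compound.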

Assay [6] can be described thus: Cell Viability - H-4-II-E (AID 543). Note: nearly all actives have a fitted effect of over 35% in size. Note: potency is the fitted concentration of half-maximal effect. Conditions: H-4-II-E rat hepatoma viability; series mostly up to 92.2 µM. The procedure, abridged: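 AC50 from Hill-modelled qHTS concentration-response curves. H-4-II-E rat hepatoma cells in complete medium, 40 hr exposure at 37 °C, viability by CellTiter-Glo ATP luminescence.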
Assay [7] can be described thus: Cell Viability - Mesenchymal (AID 546).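 Note: cells exposed to compound for 40 hours before reading.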 Note: potency is the fitted concentration of half-maximal effect. Conditions: mesenchymal cells viability, qHTS; activity change, negative = cytotoxicity: at 91.7 µM (top of the series). The gist of the method:
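CellTiter-Glo luminescence (intracellular ATP, 20 min room temperature) after 40 hr compound exposure at 37 °C of 1000 glomerulus-derived human kidney mesenchymal cells/well; AC50 values obtained by fitting qHTS concentration-response data to the Hill equation.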

The nature of assay [8]: Cellular Toxicity (caspase-3) HepG2 (AID 654).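 Note: cells exposed to compound for 16 hours before reading; 0% = DMSO alone and 100% = caspase signal from 100 µM tamoxifen.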 Conditions: HepG2 caspase-3 activation, luminescence, 0% = DMSO only, 100% = tamoxifen; series mostly up to 92.2 µM. The gist of the method: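 Concentration-response AC50 values reflect caspase-3/7 induction in HepG2 cells after 16 hours of compound exposure, quantified by luminescence from liberated aminoluciferin and referenced to 100 uM tamoxifen as full stimulation.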

Assay [9] is described as follows: Cellular Toxicity (caspase-3) HUV-EC-C (AID 656). Conditions: HUV-EC-C cells, caspase-3 activation (apoptosis), vehicle = 0, 100 µM tamoxifen = 100%; series mostly up to 92.2 µM. The procedure, abridged: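 HUV-EC-C endothelial cells, 1000/well, were pre-incubated 5 hr at 37°C, then exposed to compounds for 16 hr at 37°C. Caspase-Glo 3/7 luminescence was read after 20 min at room temperature. AC50 came from Hill fits, normalized to DMSO and 100 uM tamoxifen.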

Assay [10] can be described thus: Cellular Toxicity (caspase-3) BJ (AID 658). The conditions noted are these: BJ fibroblasts, luminescence, normalized: DMSO 0%, staurosporine 100%; series mostly up to 91.7 µM. The gist of the method:
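Caspase-Glo 3/7 luminescence, read 1 hr after reagent at room temperature, in normal BJ fibroblasts exposed 16 hours at 37 °C. AC50 values from Hill-equation concentration-response, scaled between DMSO basal and 10 uM staurosporine as 100%.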

A short description of assay [11]: Cellular Toxicity (caspase-3) MRC-5 (AID 659). Conditions: MRC-5 cells, luminescence, normalized: DMSO 0%, 10 µM staurosporine 100%; series mostly up to 91.7 µM. The gist of the method:
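Luminescent Caspase-Glo 3/7 read-out (1 h, room temperature) after a 16 h, 37 °C compound exposure of MRC-5 lung fibroblasts at 1500 cells/well. Concentration-response AC50 from Hill equation; 0% DMSO, 100% 10 uM staurosporine.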

Assay [12] in a line: Cellular Toxicity (caspase-3) Mesangial (AID 660).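 Note: combined caspase 3 and 7 activity read by Caspase-Glo luminescence; cells exposed to compound for 16 h before the caspase read.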 Conditions: mesangial cells, normalized: DMSO 0%, 100 µM tamoxifen 100%; series mostly up to 91.7 µM. The gist of the method:
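AC50 values come from Hill-equation fits of caspase 3/7 activation, measured as Caspase-Glo luminescence in human glomerular mesangial cells exposed to compound for 16 h at 37 °C; 100% set by 100 uM tamoxifen.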

The nature of assay [13]: Cellular Toxicity (caspase-3) NIH 3T3 (AID 666). The conditions noted are these: NIH 3T3 caspase-3 activation, apoptosis/toxicity, 0% DMSO, 100% is 100 µM tamoxifen; series mostly up to 92.2 µM. The procedure, abridged: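 Activity: caspase-3/7 induction, NIH 3T3 cells, 16 hr treatment at 37°C, luminescent Caspase-Glo detection; AC50 via Hill equation.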
A short description of assay [14]: Cellular Toxicity (caspase-3) Renal Proximal Tubule (AID 667).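 Note: cells exposed to compound for 16 hours at 37 °C before detection.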 Conditions: renal proximal tubule cells, primary cells freshly taken from rat, solvent-only wells 0%, staurosporine 100%; series mostly up to 91.7 µM. The gist of the method: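 Primary rat proximal tubule cells, 1000/well, 5 h plating at 37 °C, then compound 16 h at 37 °C. Caspase-Glo 3/7 reagent, 1 h RT, luminescence. Normalized to DMSO (basal) and 10 uM staurosporine (100%); Hill-fit AC50.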

Assay [15] in a line: MultiTox-Fluor Cytotoxicity Assay - LYMP1-003 - Live Cells (AID 962).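 Note: 0% = DMSO only and full loss = 92 µM tetraoctylammonium bromide; cytotoxic hits lower the live-cell protease signal.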 Conditions: LYMP1-003 lymphoblastoid cells, MultiTox-Fluor live-cell protease fluorescence; series mostly up to 92.2 µM. The procedure, abridged:
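Human lymphoblastoid line LYMP1-003 in complete culture medium, treated 16 hr with titrated compounds. Viable cells quantified via cell-permeant GF-AFC substrate fluorescence; AC50 derived by Hill fitting.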

Assay [16] is described as follows: Cell Viability - LYMP1-003 - Assay at 40 hr (AID 964). Note: nearly all actives have a fitted effect of over 60% in size. Note: potency is the fitted concentration of half-maximal effect. The conditions noted are these: LYMP1-003 lymphoblastoid viability; series mostly up to 92.2 µM. The gist of the method: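 Acute toxicity is scored as a concentration-dependent loss of intracellular ATP in LYMP1-003 cells (2500/well, complete medium) after 40 hr at 37 C, measured by CellTiter-Glo luminescence; AC50 values derive from standard Hill modelling.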

A short description of assay [17]: Cell Viability - LYMP2-011 (AID 969).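 Note: cells exposed to compound for 24 hours; 0% = DMSO only and full inhibition = 92 µM tetraoctylammonium bromide; nearly all actives have a fitted effect of over 60% in size.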 Conditions: LYMP2-011 lymphoblastoid cells viability; series mostly up to 92.2 µM. The procedure, abridged:
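Cells seeded at 2500 per well rest 5 hr before compound addition, then incubate 24 hr at 37 C. CellTiter-Glo reagent is added for 30 min at room temperature before luminescence detection.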

Assay [18] in a line: qHTS Assay for Identification of Small Molecule Inducers of Hypoxia Response (AID 2120; active = well fitted curve in the direction sought with a large enough effect in the signal ratio, with a control signal flat, not every such curve was filed as active; the % refers to the signal ratio; note: 0% is about no effect). The conditions noted are these: hypoxia response reporter cells, beta-lactamase ratio readout; series mostly up to 104 µM. The gist of the method: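 HRE-bla ME-180, 2500 cells/well, 0.5% dialyzed FBS medium; cpd titration, 17 h 37 degrees C; CCF4 2.5 h RT; Ex 405, Em 460/530 ratio -> %Activity, AC50.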

Assay [19] has as its target Peroxisome proliferator-activated receptor alpha (Homo sapiens) (UniProt Q07869). Nature of the assay: qHTS assay for small molecule agonists of the peroxisome proliferator-activated receptor alpha (PPARalpha) signaling pathway (AID 651778). Note: % of control where 0% means no effect. The conditions noted are these: PathHunter PPARalpha complementation, chemiluminescence, 6 h; max response: hits give high values. The procedure, abridged: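 Chemiluminescence from complemented enzyme reported PPARalpha activation in cells after 6 hr of compound treatment at 37 C. The detection reagent was incubated for 60 min at room temperature, and compounds were scored as agonists.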

For assay [20], the target named is Mitogen-activated protein kinase 10 (Mus musculus) (UniProt Q61831). Nature of the assay: JNK3 AlphaScreen Assay (AID 530; active = well fitted curve in either direction with a large enough effect, not every such curve was filed as active;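 note: kinase came from lysate of stimulated human HepG2 cells; signal reports phosphorylation of biotinylated GST-cJun 1-79 at Ser73 with 10 µM ATP; % is set by controls: 0 for no effect and ±100 for the full control effect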). Conditions: JNK3 lysate, c-Jun phosphorylation; series mostly up to 57.1 µM. The gist of the method: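 Kinase buffer: 20 mM Tris-HCl pH 7.6, 10 mM MgCl2, 1 mM DTT, 0.1 mM Na3VO4, 0.01% Tween-20; ATP 10 uM. Substrate biotin-GST-cJun(1-79), enzyme from activated HepG2 lysates. Detection by Ser73 phospho-antibody AlphaScreen.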

Peroxisome proliferator-activated receptor alpha (Homo sapiens), sequence (Q07869 whole entry, looked up): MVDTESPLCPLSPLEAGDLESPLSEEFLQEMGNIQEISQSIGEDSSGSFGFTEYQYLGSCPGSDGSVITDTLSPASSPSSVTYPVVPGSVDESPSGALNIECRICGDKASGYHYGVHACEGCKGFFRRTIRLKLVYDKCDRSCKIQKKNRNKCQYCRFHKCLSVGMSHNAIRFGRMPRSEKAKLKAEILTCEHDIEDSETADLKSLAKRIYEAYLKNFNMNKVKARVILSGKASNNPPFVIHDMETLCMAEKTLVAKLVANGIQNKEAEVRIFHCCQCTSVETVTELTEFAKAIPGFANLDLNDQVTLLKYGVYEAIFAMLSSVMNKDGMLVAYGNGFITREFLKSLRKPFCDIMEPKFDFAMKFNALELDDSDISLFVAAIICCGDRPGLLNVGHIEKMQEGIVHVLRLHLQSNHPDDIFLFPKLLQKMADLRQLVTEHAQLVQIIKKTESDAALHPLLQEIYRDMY

For the compound `c1ccc2c(c1)[nH]c1ccccc12`, the Potency in assay [1], in [2], in assay [3] and in assay [4] was over 92 µM throughout. For the same compound, the Potency result in [5], in [6], in assay [15], in [16] and in [17] was “inactive” each time. Also, in assay [7], the activity change, negative = cytotoxicity is -7.62%. Further, the result in assay [8], in [9], in assay [10], in [11], in assay [12] and in [13] was inactive. The outcome in assay [14] and in assay [18] was inactive. Further, in assay [19], the max response is 5.12% and 0.259%.

Take `S=C1NC=NC2N=CNC12` (stereo not given): the Potency is 0.128 µM (active) in assay [1]; 1.03 µM (active) in assay [2]; 1.23 µM (active) in [3]; 0.237 µM (active) in assay [4]; 3.98 µM (active) in assay [5]; 0.158 µM (active) in assay [6]. Further, the values for the Potency in assay [7] and in assay [16] were 0.501 µM (active) and 1.58 µM (active), respectively. Further, the Potency result in assay [20], in assay [15] and in assay [17] was “inactive” each time. For the same compound, the compound was called inactive in assay [8], in assay [9], in assay [10], in [11], in assay [12] and in [13]. In addition, the compound was called inactive in assay [14] and in assay [18]. The max response in assay [19] is -7.07%.

Take `COc1ccc2[nH]cc(CCNc3ncnc4ccc(-c5cccc(C#N)c5)cc34)c2c1`: the Potency result in assay [20] was “inactive”.

On to `CCC(O)OC(O)CC` (stereo not given), for which the Potency in [1], in assay [2], in assay [3] and in assay [4] was over 92 µM each time. Also, the Potency result in assay [20], in assay [5], in assay [6], in assay [15], in [16] and in assay [17] was “inactive” in each case. The activity change, negative = cytotoxicity in assay [7] was 7.91% and -0.346%. Besides, the compound was called inactive in assay [8], in [9], in assay [10], in assay [11], in assay [12] and in [13]. Also, the result in assay [14] and in assay [18] was inactive. Besides, the max response in [19] is -0.587% [middle of 4 runs].

As to `CCCCCCCCCCCCCCC1CO1` (stereo not given), the Potency in assay [1], in [2], in [3] and in assay [4] was over 92 µM throughout. In addition, the Potency result in assay [20], in assay [5], in assay [6], in assay [15], in assay [16] and in assay [17] was “inactive” each time. Besides, in [7], the activity change, negative = cytotoxicity is 2.08%. Further, the compound was classed as inactive in [8], in [9], in assay [10], in assay [11], in assay [12] and in assay [13]. Also, the compound was classed as inactive in [14] and in assay [18]. In addition, the max response in assay [19] is -0.26% and -1.17%.

As to `Clc1cc(Cl)c(Cl)cc1Cl`, the Potency in assay [1], in assay [2], in assay [3] and in assay [4] was over 92 µM in each case. The Potency entry in assay [20], in [5], in assay [6], in assay [15], in assay [16] and in [17] was “inactive” in each case. Further, the activity change, negative = cytotoxicity in assay [7] is 9.51%. Further, the compound was called inactive in assay [8], in assay [9], in [10], in assay [11], in assay [12] and in assay [13]. The compound was classed as inactive in assay [14] and in assay [18]. Further, the max response in assay [19] was -0.154% and -0.267%.
